Test system: P. falciparum stage V gametocytes
Set-up: BacTiter-Glo ATP luminescence viability of purified stage V gametocytes in 384-well plates, per cent inhibition versus DMSO
Details: 48 h, 5 µM; inhibitor
Description: Once purified, gametocytes were counted using a Neubauer chamber, and the density was adjusted to 2.5 x 10^5 gametocytes/mL. Fifty μL of the gametocyte suspension (1.25 x 10^4 gametocytes) were added to each well of the 384-well plate containing the compounds, using a Multidrop combi (Thermo Electron Corporation). Plates were shaken for 5 sec to homogenize and then incubated at 37°C for 48 h in an atmosphere of 5% CO2, 5% O2, 90% N2. The ATP level of each well was determined using the BacTiter-Glo reagent (Promega) according to the recommendations of the manufacturer. The BacTiter-Glo assay generates a ‘glow-type’ luminescent signal produced by the luciferase reaction, which consists of mono-oxygenation of luciferin catalyzed by luciferase in the presence of Mg^2+, ATP and molecular oxygen. The luminescence was measured using a plate reader (Victor V, Perkin Elmer). […] The background value was subtracted from every other value of the assay prior to further calculation. The average of 16 replicates of vehicle control (0.5% or 0.1% DMSO) represents 100% of signal. Related to this value, each test concentration was calculated as percentage of control. All the calculations were done using MS Excel software. The compounds which presented inhibition ≥ 90% at 5 μM were progressed to the assay at 1 μM. […]

| Structure (SMILES) | % Inhibition [%] |
| --- | --- |
| CC[C@H]1CN2CCc3cc(OC)c(OC)cc3[C@@H]2C[C@@H]1C[C@H]1NCCc2cc(OC)c(OC)cc21 [TCMDC-125531] | 96.47 |
| CCC1CN2CCc3cc(OC)c(OC)cc3C2CC1CC1NCCc2cc(OC)c(OC)cc21 (centres unmarked) [TCMDC-125849] | 100.9 |

— article PMC4552634, “A New Set of Chemical Starting Points with Plasmodium falciparum Transmission-Blocking Potential for Antimalarial Drug Discovery” (PLoS ONE, 2015)
